# About 1,100 (1.7%) of roughly 63,000 compounds were called active. The sample holds actives, similar compounds and a random draw of the others, so the mix is not that of the screen. Cut-off read from the data, not from the text of the source: active = cytotoxicity above about 50%; inactive = the rest. Potency and affinity values are given separately.
# Experiment: HPDE-C7 pancreatic duct cell viability loss – fluorescence, HTS (AID 430);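 note: cells exposed to compound for 48 hours before viability readout; 0% = vehicle and 100% = reference cytotoxic drug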
# Details: HPDE-C7 pancreatic duct cells viability, at 10 µM, hits give high values
row,SMILES,cytotoxicity
1,COc1ccc(NS(=O)(=O)c2ccc(Oc3ncccn3)cc2)cc1,17.1% (inactive)
2,CC1CCCCN1C(=O)CSc1nc2cc3c(cc2c(=O)n1Cc1ccc2c(c1)OCO2)OCO3 (stereo unspecified),0.1% (inactive)
3,c1ccc(COc2ccc(OCCCn3cncn3)cc2)cc1,-20.8% (inactive)
4,COc1ccc(C2CC(=O)C3=C(C2)NC(C)=C(C#N)C3c2ccc(N(C)C)cc2)cc1 (stereo unspecified),-4.4% (inactive)
5,COCCCn1c(=O)c2ccccc2c2ccccc2c1=O,-14.8% (inactive)
6,COc1ccc(C(O)C(CN2CCOCC2)c2ccccc2)cc1F (stereo unspecified),-2.2% (inactive)
7,Cc1ccccc1OCC(=O)Nc1ccc(N2CCN(S(C)(=O)=O)CC2)cc1,-2% (inactive)
8,CCOc1ccccc1Oc1cn[nH]c1-c1ccc(OC)cc1O,51.7% (active)
9,O=C(Nc1ccc(N2CCOCC2)cc1)c1cnsn1,-19.9% (inactive)
10,COc1cccc(C2/C(=C(\O)c3ccc(OC)c(OC)c3)C(=O)C(=O)N2c2cc(C)on2)c1 (stereo unspecified),20.9% (inactive)
11,CCCCCC(=O)Nc1ccc2oc(-c3cncc(Br)c3)nc2c1,-3.1% (inactive)
12,COc1ccc(-n2c(Cc3cccn3C)nnc2SCC(=O)NC2CCCCC2)cc1,-11.2% (inactive)
13,CCn1ncc(C2=NOC(C(=O)Nc3c(C)nn(Cc4ccc(F)cc4)c3C)C2)c1C (stereo unspecified),25.1% (inactive)
14,O=C(c1ccc2ccccc2c1)N1CCN(c2ccccc2)CC1,-4.8% (inactive)
15,Nn1c(-c2cccs2)nc2sc3c(c2c1=O)CCCC3,-1.4% (inactive)
16,O=C(Oc1ccc2c(c1)OCO2)c1cc2c(s1)CCC2,56.8% (active)
17,COc1ccc2[nH]c(C(=O)O)c(CCC(=O)O)c2c1,5.8% (inactive)
18,Cc1cc(NS(=O)(=O)c2ccc(NC(=O)c3ccoc3C)cc2)nc(C)n1,2.9% (inactive)
19,O=C(NCCc1ccccc1)C1CCCN(S(=O)(=O)c2cccc3nsnc23)C1 (stereo unspecified),-0.3% (inactive)
20,CCc1c(C)sc(NC(=O)c2cccs2)c1C(=O)OC(C)C,58.9% (active)
21,CCOC(=O)C1CCCN(Cc2ccc(OC)cc2OC)C1 (stereo unspecified),8.6% (inactive)
22,Cc1cc(NC(=O)C2CCCN(S(=O)(=O)c3c(C)noc3C)C2)no1 (stereo unspecified),9.5% (inactive)
23,CN(C)c1ccc(S(=O)(=O)c2ccc(Cl)cc2)cc1,1% (inactive)
24,CN1CCN(C2=C(Cl)C(=O)N(C3CCCCC3)C2=O)CC1,-8% (inactive)
25,Cc1ccc(CCNC(=O)C2CCCN(S(=O)(=O)c3cnc[nH]3)C2)cc1 (stereo unspecified),-8.4% (inactive)
26,c1ccc(CCn2nnnc2C(c2cccs2)N2CCOCC2)cc1 (stereo unspecified),3.6% (inactive)

row,SMILES,cytotoxicity
1,CCOC(=O)c1oc2cc(O)c(CC)cc2c(=O)c1-c1ccc2c(c1)OCCO2,0.2% (inactive)
2,COc1ccc(NC(=O)c2nc[nH]c2C(=O)Nc2ccccc2C)cc1,55.3% (active)
3,Cn1cccc1Cc1nnc(SCC(=O)Nc2ccccc2)n1-c1ccc(F)cc1,0% (inactive)
4,CCOC(=O)C1CCN(C(=O)CNS(=O)(=O)c2cccs2)CC1,-14.6% (inactive)
5,Cc1nn(CCC(=O)O)c2nc(-c3cccnc3)cc(C(F)(F)F)c12,-17.9% (inactive)
6,O=C(O)c1c(-c2ccccc2)c2oc3ccccc3c2[nH]c1=O,89.7% (active)
7,COc1ccc(C2(CNC(=O)c3ccc(Br)o3)CCOCC2)cc1,-0.2% (inactive)
8,CCC(O)c1cc2c(cc1NC(=O)c1ccc(C)cc1)OCCO2 (stereo unspecified),-1.6% (inactive)
9,O=C(O)CCCC(=O)Nc1nc(-c2ccccc2)cs1,6.9% (inactive)
10,O=C(O)C1CC(=O)N(c2ccc(F)c(F)c2)C1 (stereo unspecified),-4.7% (inactive)
11,COc1cccc(C2(O)CCN(C(=O)C3CCC3)CC2)c1,-6.9% (inactive)
12,Cc1nc(Nc2ccncc2)c2oc3ccccc3c2n1,-28.9% (inactive)
13,O=C(Nc1ccccc1C(F)(F)F)c1cc(-c2cccc(O)c2)on1,-6.5% (inactive)
14,O=C1COc2ccc3ccccc3c2CN1,-6.8% (inactive)
15,CCOC(=O)c1[nH]c(C)c(C(=O)Nc2ccc(C)cc2C)c1C,51.9% (active)
16,COc1ccc(S(=O)(=O)NCCC(=O)NCc2cccs2)cc1,-13.7% (inactive)
17,Cc1ccc(SCCC(=O)NCC2CCCO2)cc1 (stereo unspecified),-5.9% (inactive)
18,CCOC(=O)c1c(CNCCN(CC)CC)n(C)c2cc(Br)c(OC)cc12,57.3% (active)
19,COc1ccccc1-c1cc(C(=O)NC(C)C)no1,-2.5% (inactive)
20,Fc1ccc(OCc2nc(-c3ccc(Br)o3)no2)c(F)c1,6.5% (inactive)
21,O=C1NC(c2cccs2)Nc2ccccc21 (stereo unspecified),5% (inactive)
22,Cc1nn(-c2ccccc2)c2c1C1(C(=O)N(C)c3ccccc31)N(c1ccccc1)C(=O)N2 (stereo unspecified),-21.2% (inactive)
23,CCCCNc1ncnc2c1cnn2-c1ccccc1,65% (active)
24,CCOC(=O)c1[nH]c(C)c(C(=O)Nc2ccc(C)c(C)c2)c1C,8.5% (inactive)
25,Cc1ccc(-c2csc3ncn(/N=C/N(C)C)c(=O)c23)o1,-6.4% (inactive)
26,CC(C)N1C(=O)CCC1C(=O)NC1CCCC1 (stereo unspecified),-3.8% (inactive)

row,SMILES,cytotoxicity
1,O=C(Cc1ccc(S(=O)(=O)N2CCOCC2)s1)Nc1ccc2c(c1)CCC2,3.3% (inactive)
2,CCCCCC1CCC(C(=O)O)CC1 (stereo unspecified),-12.7% (inactive)
3,COc1ccc(CN/C=C2\CCCCC2=O)cc1,5.7% (inactive)
4,Cc1nc(NC2=NCN(C3CCCCC3C)CN2)nc2ccccc12 (stereo unspecified),-2.8% (inactive)
5,Cc1ccc(/C=c2/sc3nnc(-c4ccccc4Cl)n3c2=O)o1,69.7% (active)
6,CCOC(=O)N1CCN(Cc2nc3c(c(=O)[nH]c(=O)n3C)n2Cc2cc(C)ccc2C)CC1,-12.2% (inactive)
7,O=C(Cn1c(CO)nc2ccccc21)Nc1cc(C(F)(F)F)ccc1N1CCOCC1,5.6% (inactive)
8,O=C(O)c1cccc(S(=O)(=O)Nc2ccc3oc(=O)sc3c2)c1,1.3% (inactive)
9,Clc1ccccc1-c1nnn(Cc2ccc(-c3nn[nH]n3)cc2)n1,-10.8% (inactive)
10,CC(=O)Nc1ccc(S(=O)(=O)NC(CC(=O)N(C)Cc2ccccc2)C(C)C)cc1 (stereo unspecified),-7.1% (inactive)
11,CCCCN(CCCC)S(=O)(=O)c1ccc(C(=O)Nc2nnc(COC)o2)cc1,75.3% (active)
12,O=C(Nc1ccc(N2CCOCC2)c(Cl)c1)c1cccc(F)c1,16.4% (inactive)
13,CC(C)=CC(=O)Nc1ccccc1C(N)=O,3.7% (inactive)
14,CCN1C(=O)c2cccc3c(NC(=O)c4cccc(N5C(=O)CCC5=O)c4)ccc1c23,-19.8% (inactive)
15,CCOC(=O)c1ccc(Oc2cc(C)nc(SC)n2)cc1,50.9% (active)
16,Cc1nn(Cc2ccc(Cl)cc2)c(C)c1NC(=O)c1cc(-c2ccc3c(c2)OCO3)on1,35.4% (inactive)
17,O=C(CCNC(=O)c1ccc(Br)o1)NCc1ccccc1Cl,-6.1% (inactive)
18,CCCc1cc(N2CCCC(C(=O)Nc3cc(Cl)ccc3OC)C2)n2ncnc2n1 (stereo unspecified),-9.9% (inactive)
19,c1ccc(-c2noc(CN3CCN(c4ccccc4)CC3)n2)cc1,-1.5% (inactive)
20,Cc1ccc(C2(C(F)(F)F)NC(=O)N3CCCN=C3S2)cc1 (stereo unspecified),-18.8% (inactive)
21,Cc1csc(NC(=O)c2sc3nc(-c4cccs4)ccc3c2N)n1,60.5% (active)
22,COc1ccc(O)c(-c2cc(-c3cccs3)[nH]n2)c1,26.9% (inactive)
23,CCCCN(C)S(=O)(=O)c1ccc(C(=O)Nc2nnc(-c3cccs3)o2)cc1,59.9% (active)
24,Cn1c(NCCCO)nc2c(c1=O)C1(CCCCC1)Cc1ccccc1-2,53.9% (active)
25,COCCSc1ccccc1C(=O)Nc1nncs1,-5.4% (inactive)
26,Cc1nn(CC(O)Cn2c3c(c4ccccc42)CCN(C)C3=O)c(C)c1Br (stereo unspecified),-4.2% (inactive)

row,SMILES,cytotoxicity
1,CCOC(=O)c1cccc(NC(=O)c2cnc3ccccc3n2)c1,0.8% (inactive)
2,CC(=O)c1cccc(S(=O)(=O)NCC(c2ccco2)N2CCCCC2)c1 (stereo unspecified),1% (inactive)
3,CCC(Sc1nc2cc3c(cc2c(=O)n1Cc1ccco1)OCO3)C(=O)Nc1ccccc1OC (stereo unspecified),-11.3% (inactive)
4,CC(=O)Nc1cccc(NC(=O)c2ccco2)c1,-14.2% (inactive)
5,O=C(CSc1n[nH]c(-c2ccccc2)n1)c1ccc(O)c(O)c1,-0.1% (inactive)
6,Cc1c(C(=O)OCc2ccccc2)[nH]c2c1C(=O)CC(c1ccco1)C2 (stereo unspecified),65.7% (active)
7,Cc1ccccc1CN1C(=O)C2(OCCCO2)c2ccccc21,-4% (inactive)
8,COc1cc2nc(SCC(=O)NCCc3ccccc3)n(Cc3ccco3)c(=O)c2cc1OC,-3.3% (inactive)
9,CC(=O)Nc1ccc(NC(=O)c2cccc(C(=O)OC(C)C)n2)cc1,-2.2% (inactive)
10,O=C(CCCCCN1C(=O)CCC1=O)Nc1ncn[nH]1,-2.1% (inactive)
11,CCOC(=O)c1ccc(OCC(=O)c2ccc(O)cc2O)cc1,-2.2% (inactive)
12,c1ccc(Nc2nc(N3CCOCC3)nc(N3CCOCC3)n2)cc1,3.2% (inactive)
13,c1ccc(-n2c(Sc3cnccn3)nnc2-c2cccs2)cc1,-0.3% (inactive)
14,CCOc1cccc(CN2CCN(c3cccc(C(F)(F)F)c3)CC2)c1O,-3.2% (inactive)
15,O=C1CC(c2cccc(Cl)c2)Cc2nc(N3CCN(c4ccccc4)CC3)ncc21 (stereo unspecified),51.4% (active)
16,COC(=O)COc1ccc(S(=O)(=O)NCCC2=CCCCC2)cc1,18.8% (inactive)
17,CC(C)c1nc2sc3c(NCc4ccco4)ncnc3c2c2c1COC(C)(C)C2,-10.3% (inactive)
18,Cc1ccc(Cl)cc1N1CCN(C(=O)C2CCN(c3nnc(-n4cccc4)s3)CC2)CC1,43.7% (inactive)
19,Cc1cc2cc(CN(Cc3ccco3)C(=O)C3CCCCC3)c(=O)[nH]c2cc1C,-2% (inactive)
20,CSc1nc(C2CC2)cc(-c2cccs2)c1C#N,63.4% (active)
21,C=C(C)c1cccc(C(C)(C)NC(=O)N2CCOCC2)c1,7.9% (inactive)
22,Cc1ccc2c(c1)nnn2C1CCN(CC(=O)Nc2ccccc2N2CCOCC2)CC1,11% (inactive)
23,COc1cccc(-c2nc(NC(C)C)c3ccccc3n2)c1O,23.8% (inactive)
